target: Follistatin-related protein 3 (Homo sapiens) (UniProt O95633); test: compounds binding follistatin-related protein 3 – biochemical, small-molecule microarray, 635 nm fluorescence, primary screen (AID 1105); settings: FSTL3 binding, higher = more signal;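 note: score merges emission near 667 nm and signal to noise per printed spot across three slides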
Sequence (O95633 whole entry, looked up): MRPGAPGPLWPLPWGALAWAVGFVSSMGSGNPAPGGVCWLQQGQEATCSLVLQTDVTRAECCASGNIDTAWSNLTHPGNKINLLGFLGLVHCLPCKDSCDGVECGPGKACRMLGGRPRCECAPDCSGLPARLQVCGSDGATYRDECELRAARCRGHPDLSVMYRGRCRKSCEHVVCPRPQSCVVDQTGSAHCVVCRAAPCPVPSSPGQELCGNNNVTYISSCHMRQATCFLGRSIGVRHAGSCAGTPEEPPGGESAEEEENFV

Compared with CCCCOC(OCCCC)C(O)CSc1ccc2ccccc2c1 (stereo unspecified), C=CC[C@@H]1C=C[C@H](Oc2ccc(C)cc2)[C@@H](COC(=O)NCc2cccc3ccccc23)O1 is lower in composite z-score: 0.589 for the first, 0.201 for the second.

Compared with CCOC(=O)CCN1C(=O)[C@H]2[C@H]3[C@H](O)[C@H](O)CC(=O)[C@@H]3CC[C@H]2C1=O, CCOC(=O)CCN1C(=O)[C@H]2[C@H]3[C@H](O)[C@H](O)CC(=NNC(=O)OCC)[C@H]3CC[C@H]2C1=O is lower in composite z-score: 1.15 for the first, 0.567 for the second.

First: CON=C(C)CCN1CCCc2nc(C)c(C)cc21
Second: CC(C)=NOC(C)CN1CCCCc2nc(C)c(C)cc21 (stereo unspecified)
The composite z-score of the first is higher: 0.68 for the first, 0.473 for the second.

Compared with COC(=O)CC=C1c2ccccc2[C@H](OC)[C@H]1C, C=CC[C@@H]1C=C[C@H](ON=C[C@@H](NS(=O)(=O)c2ccc(C)cc2)[C@H](C)C=CCC(=O)OC)[C@@H](CO)O1 is higher in composite z-score: 0.0242 for the first, 0.566 for the second.

Going from O=C1C=C[C@@H](O)[C@@H]2[C@@H]3C(=O)N(c4cccc(Oc5ccccc5)c4)C(=O)[C@@H]3CC[C@@H]12 to O=C1[C@H]2[C@H]3[C@H](O)[C@H](O)CC(=NOCc4ccccc4)[C@@H]3CC[C@H]2C(=O)N1c1cccc(Oc2ccccc2)c1, the composite z-score rises from 0.438 to 0.48.

First: CCCC[C@H]1CN2[C@@H](CC[C@@H](C)[C@@H]2c2ccc(Br)cc2)C(=O)O1
Second: COc1ccc(OC[C@@H]2CC3[C@@H](c4ccc(Br)cc4)[C@H](C)CC[C@H]3C(=O)O2)cc1 (stereo partly specified)
The composite z-score of the first is higher: 0.562 for the first, 0.354 for the second.

Going from CCOC(=O)[C@H](Cc1ccccc1)NC(=O)CCC1CC(OC(=O)NCc2cccc3ccccc23)CC2(CCCC(COC(=O)NCc3ccc4c(c3)OCO4)O2)O1 (stereo partly specified) to COC(=O)[C@H](C)NC(=O)CCC1CC(OC(=O)NCc2ccc3c(c2)OCO3)CC2(CCCC(COC(=O)NCCc3ccc(Cl)cc3)O2)O1 (stereo partly specified), the composite z-score rises from 0.224 to 0.762.

Going from CC(C)(C)N1C(=O)[C@H]2[C@H]3[C@H](O)[C@H](O)CC(=NNC(=O)OCc4ccccc4)[C@@H]3CC[C@H]2C1=O to COc1ccc(COC(=O)NN=C2C[C@@H](O)[C@@H](O)[C@@H]3[C@@H]4C(=O)N([C@@H](C)c5ccccc5)C(=O)[C@@H]4CC[C@H]23)cc1, the composite z-score falls from 0.376 to -0.131.

First: CC(C)=CCCC(C)=CCON=C1C[C@@H](O)[C@@H](O)[C@@H]2[C@@H]3C(=O)N(c4cccc(Oc5ccccc5)c4)C(=O)[C@@H]3CC[C@H]12
Second: COc1ccc(COC(=O)NN=C2C[C@@H](O)[C@@H](O)[C@@H]3[C@@H]4C(=O)N(c5cccc(Oc6ccccc6)c5)C(=O)[C@@H]4CC[C@H]23)cc1
The composite z-score of the first is higher: 0.751 for the first, -0.226 for the second.

Compared with CCN1C(=O)[C@H]2[C@H]3[C@H](O)[C@H](O)CC(=NO[C@H](C)c4cn([C@H](CO)Cc5ccccc5)nn4)[C@@H]3CC[C@H]2C1=O, O=C1[C@H]2[C@H]3[C@H](O)[C@H](O)CC(=NOC[C@@H](O)COCc4ccco4)[C@@H]3CC[C@H]2C(=O)N1Cc1ccc2c(c1)OCO2 is lower in composite z-score: 1.05 for the first, 0.9 for the second.

Compared with C#CCCCON=C1C[C@@H](O)[C@@H](O)[C@@H]2[C@@H]3C(=O)N(C[C@@H]4CCCO4)C(=O)[C@@H]3CC[C@@H]12, CC(C)(C)N1C(=O)[C@H]2[C@@H]3C(=CC[C@H]2C1=O)C(=O)[C@H]1O[C@H]1[C@H]3O is lower in composite z-score: 0.67 for the first, -0.162 for the second.

First: COC(=O)CC=C[C@@H](C)[C@@H](C=NOC[C@@H](O)COCc1ccco1)NS(=O)(=O)c1ccc(C)cc1
Second: COC(=O)CC=C[C@@H](C)[C@@H](C=NOC(C)CN1CCCCc2nc(C)c(C)cc21)NS(=O)(=O)c1ccc(C)cc1 (stereo partly specified)
The composite z-score of the first is higher: 0.914 for the first, 0.437 for the second.

Going from CC(=O)OC[C@H]1O[C@H](CC=NO[C@@H](C)c2cn([C@H](CO)Cc3ccccc3)nn2)C=C[C@@H]1OC(C)=O to CC(=O)OC[C@H]1O[C@H](CC=NO[C@@H](C)c2cc(-c3c(C)cc(C)cc3C)no2)C=C[C@@H]1OC(C)=O, the composite z-score falls from 1.06 to -0.037.

Going from CCc1cc2c(nc1CC)CCN(CCC(C)=NO[C@@H]1O[C@H](COC(C)=O)[C@@H](OC(C)=O)[C@H](OC(C)=O)[C@H]1OC(C)=O)C2 to COc1cccc([C@H]2Oc3ccc(OC)cc3C(=NOCC[C@@H]3C=C[C@H](OC(C)=O)[C@@H](COC(C)=O)O3)[C@@H]2O)c1, the composite z-score falls from 1.32 to 0.795.

Compared with Cc1ccc2[nH]c3nc(CCCn4ccnc4-c4ccccc4)nnc3c2c1, COc1cccc([C@H]2Oc3ccc(OC)cc3C(=NO[C@@H](C)c3cc(-c4c(C)cc(C)cc4C)no3)[C@@H]2O)c1 is lower in composite z-score: 1.31 for the first, -1.99 for the second.

Going from CO[C@@H]1COC(=O)[C@H](CCSC)NC(=O)CC=C[C@@H](C)COC(=O)[C@@H]2CCCN2C(=O)CC=C[C@H]1C to COC(=O)[C@H](C)NC(=O)CCC1CC(OC(=O)NCc2ccc3c(c2)OCO3)CC2(CCCC(COC(=O)NCCC(C)C)O2)O1 (stereo partly specified), the composite z-score falls from 0.909 to 0.505.

First: COC(=O)[C@H](C)NC(=O)CC=C[C@@H](C)[C@@H]1C=C[C@H](O)[C@@H](CO)O1
Second: CCO[C@H](c1cc(OC)cc([N+](=O)[O-])c1OC)[C@H](C)[C@@H](OC)[C@H](C)C=CCC(=O)OC
The composite z-score of the first is higher: 0.948 for the first, 0.723 for the second.

Compared with CO[C@@H](C(C)C)[C@@H](C)C1OC(=O)CC1O (stereo partly specified), COc1ccc(OC[C@@H](CO)OC)cc1 is higher in composite z-score: -0.552 for the first, 0.475 for the second.
